According to PubChem BioAssay (Tox21):
Inconclusive results are not listed. Activity calls are given as the source filed them. Unless noted, calls follow the shape of the dose curve; as a rule, active = well fitted curve in the direction sought with a large enough effect in the repeat runs; inconclusive = weak or mixed curves; inactive = no such curve, though single readings can be large; an effect the other way counts as inactive or inconclusive.

Key:
[1] = qHTS assay to identify small molecule agonists of the peroxisome proliferator-activated receptor delta (PPARd) signaling pathway - cell viability counter screen (AID 743211); also: nearly all actives have a fitted effect of over 55% in size; also: potency is read from the fitted curve at half-maximal effect
Procedure, shortened: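 Multiplexed format: after the 2 h room-temperature LiveBLAzer B/G FRET step, CellTiter-Glo was added to the same wells. Luminescence after 30 min gave cell viability; compound exposure was 17 h at 37C.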

[2] = qHTS assay to identify small molecule antagonists of the peroxisome proliferator-activated receptor delta (PPARd) signaling pathway - cell viability counter screen (AID 743213); also: nearly all actives have a fitted effect of over 50% in size; also: potency is read from the fitted curve at half-maximal effect
Procedure, shortened: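 PPARd-bla HEK293H cells (3000/well) got compound plus 300 nM L165041 agonist for 17 h at 37 C. Viability in the same wells came from CellTiter-Glo luminescence after 30 min at room temperature.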

[3] = target: Peroxisome proliferator-activated receptor delta (Homo sapiens) (UniProt Q03181); experiment: qHTS assay to identify small molecule antagonists of the peroxisome proliferator-activated receptor delta (PPARd) signaling pathway (AID 743215; active = well fitted inhibition curve with a large enough effect in the signal ratio in the repeat runs, not every such curve was filed as active; the % refers to the signal ratio;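 also: cells stimulated with agonist L165041 at 300 nM final during compound exposure; series mostly up to about 62 µM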)
Procedure, shortened: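 Screen format: qHTS, antagonist mode. HEK293H PPARd-bla cells received compound and 300 nM L165041 (final), 17 h, 37 C. Beta-lactamase detected via FRET substrate fluorescence, 2 h, room temperature.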

[4] = target: Bile acid receptor (Homo sapiens) (UniProt Q96RI1); experiment: qHTS assay to identify small molecule antagonists of the farnesoid-X-receptor (FXR) signaling pathway (AID 743217; active = well fitted inhibition curve with a large enough effect in the signal ratio in the repeat runs, not every such curve was filed as active; the % refers to the signal ratio; also: potency is read from the fitted curve at half-maximal effect)
Procedure, shortened: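 Quantitative HTS, beta-lactamase reporter format: FXR-UAS-bla HEK 293T cells co-treated 16 h at 37 °C with compounds and 50 uM final chenodeoxycholic acid, then read by B/G FRET fluorescence.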

[5] = qHTS assay to identify small molecule agonists of the farnesoid-X-receptor (FXR) signaling pathway - cell viability counter screen (AID 743218); also: nearly all actives have a fitted effect of over 45% in size; also: potency is read from the fitted curve at half-maximal effect
Procedure, shortened: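 Same-well cytotoxicity check on FXR-UAS-bla HEK 293T cells: 5 h attachment, 16 h compound at 37 C, CellTiter-Glo luminescence read at room temperature after 30 min.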

[6] = target: Bile acid receptor (Homo sapiens) (UniProt Q96RI1); experiment: qHTS assay to identify small molecule agonists of the farnesoid-X-receptor (FXR) signaling pathway (AID 743220; active = well fitted activation curve with a large enough effect in the signal ratio in the repeat runs, not every such curve was filed as active; the % refers to the signal ratio; also: potency is read from the fitted curve at half-maximal effect)
Procedure, shortened: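 FXR-UAS-bla HEK 293T cells carrying a UAS-driven beta-lactamase reporter were plated for 5 h at 37C/5% CO2, then exposed to DMSO-dissolved Tox21 10K compounds for 16 h at 37C. A LiveBLAzer B/G FRET substrate was loaded for 2 h at room temperature before fluorescence reading.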

[7] = qHTS assay to identify small molecule antagonists of the farnesoid-X-receptor (FXR) signaling pathway - cell viability counter screen (AID 743221; active = well fitted cell-killing curve with a large enough effect in the repeat runs, not every such curve was filed as active; also: nearly all actives have a fitted effect of over 50% in size)
Procedure, shortened: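 CellTiter-Glo, 30 min RT, luminescence; same wells as the LiveBLAzer FRET read. Cells: FXR-UAS-bla HEK 293T. Treatment: compound with chenodeoxycholic acid 50 uM final, 16 h at 37 C.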

[8] = qHTS assay to identify small molecule agonists of the NFkB signaling pathway (AID 1159509; active = well fitted curve in the direction sought with a large enough effect in the signal ratio in the repeat runs, not every such curve was filed as active; the % refers to the signal ratio; also: potency is read from the fitted curve at half-maximal effect; as to activation: series mostly up to about 61 µM)
Procedure, shortened: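 Readout: FRET fluorescence, 405 nm excitation, 460/530 nm emission; beta-lactamase expression disrupts FRET. Cells: ME-180 stably carrying NF-kB-driven bla reporter. Compound exposure 5 hr, 37 C, 5% CO2.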

[9] = qHTS assay to identify small molecule agonists of the NFkB signaling pathway - cell viability counter screen (AID 1159515; calls by dose curve; also: series mostly up to about 61 µM; nearly all actives have a fitted effect of over 55% in size)
Procedure, shortened: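 Counter screen run alongside the NFkB-bla agonist assay: ME-180 reporter cells exposed to compounds for 5 hr, then lysed with CellTiter-Glo in the same wells. Luminescence, read after 30 min, reflects viable cells.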

[10] = qHTS assay to identify small molecule agonists of the endoplasmic reticulum stress response signaling pathway - cell viability counter screen (AID 1159517; calls by dose curve; also: nearly all actives have a fitted effect of over 50% in size; also: potency is read from the fitted curve at half-maximal effect)
Procedure, shortened: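 After overnight attachment, ESRE-bla HeLa cells were treated with Tox21 library compounds for 5 hr. CellTiter-Glo luminescence, read 30 min post-addition at room temperature, reported viability.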

[11] = qHTS assay to identify small molecule antagonists of the retinoid-related orphan receptor gamma (ROR-gamma) signaling pathway - cell viability counter screen (AID 1159520); also: nearly all actives have a fitted effect of over 50% in size; also: potency is read from the fitted curve at half-maximal effect
Procedure, shortened: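 Cytotoxicity was read from cellular ATP (CellTiter-Glo luminescence) after 16 hr at 37 C with 1 uM doxycycline induction. The inducer was added 2 hr after compound transfer to Tet-on ROR gamma CHO cells.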

[12] = target: Nuclear receptor ROR-gamma (Homo sapiens) (UniProt P51449); experiment: qHTS assay to identify small molecule antagonists of the retinoid-related orphan receptor gamma (ROR-gamma) signaling pathway (AID 1159521; also: nearly all actives have a fitted effect of over 50% in size; also: potency is read from the fitted curve at half-maximal effect)
Procedure, shortened: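 Readout: ONE-Glo luciferase luminescence, 30 min at room temperature. System: Tet-on RORγ CHO, RORE-LUC. Sequence: compound 2 h, doxycycline 1 uM final, 16 h at 37 C.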

[13] = qHTS assay to identify small molecule agonists of the AP-1 signaling pathway - cell viability counter screen (AID 1159525; calls by dose curve; also: nearly all actives have a fitted effect of over 55% in size)
Procedure, shortened: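 Intracellular ATP by Cell Titer Glo luminescence (30 min, RT) in the same ME-180 AP-1-bla wells after the 5 h compound exposure at 37 °C. Normalised to tetra n-octyl ammonium bromide and DMSO controls.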

[14] = qHTS assay to identify small molecule agonists of the vitamin D receptor (VDR) signaling pathway - cell viability counter screen (AID 743224); also: nearly all actives have a fitted effect of over 50% in size; also: potency is read from the fitted curve at half-maximal effect
Procedure, shortened: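 Counter screen for cytotoxicity: VDR-bla cells at 2,000 cells/well, 16 h compound exposure, then CellTiter-Glo luminescence after the beta-lactamase measurement.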

[15] = qHTS assay to identify small molecule antagonists of the vitamin D receptor (VDR) signaling pathway - cell viability counter screen (AID 743225); also: nearly all actives have a fitted effect of over 50% in size; also: potency is read from the fitted curve at half-maximal effect
Procedure, shortened: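 Cytotoxicity toward the VDR-bla HEK 293T line was scored by ATP-based CellTiter-Glo luminescence, read in the wells already used for the beta-lactamase readout after 16 h compound treatment under 3 nM 1-alpha,25-dihydroxyvitamin D3 stimulation.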

[16] = target: Peroxisome proliferator-activated receptor delta (Homo sapiens) (UniProt Q03181); experiment: qHTS assay to identify small molecule agonists of the peroxisome proliferator-activated receptor delta (PPARd) signaling pathway (AID 743212; calls by dose curve;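 also: HEK293H cells with PPARd UAS beta-lactamase reporter GeneBLAzer system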; also: potency is read from the fitted curve at half-maximal effect)
Procedure, shortened: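 Steps: seed PPARd-bla HEK293H cells; incubate 5 h, 37 C, 5% CO2; add compounds in DMSO; incubate, 37 C; add LiveBLAzer B/G FRET substrate; hold 2 h at room temperature; measure fluorescence.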

[17] = target: Vitamin D3 receptor (Homo sapiens) (UniProt P11473); experiment: qHTS assay to identify small molecule antagonists of the vitamin D receptor (VDR) signaling pathway (AID 743223; active = well fitted inhibition curve with a large enough effect in the signal ratio in the repeat runs, not every such curve was filed as active; the % refers to the signal ratio)
Procedure, shortened: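 After VDR-bla cells are plated and left 4 h at 37C, DMSO-dissolved compounds and 3 nM (final) calcitriol agonist are added. Incubation continues 16 h at 37C; FRET beta-lactamase substrate then develops 2 h at room temperature.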

[18] = qHTS assay to identify small molecule agonists of the AP-1 signaling pathway (AID 1159526; calls by dose curve)
[19] = target: Vitamin D3 receptor (Homo sapiens) (UniProt P11473); experiment: qHTS assay to identify small molecule agonists of the vitamin D receptor (VDR) signaling pathway (AID 743222; calls by dose curve; also: potency is read from the fitted curve at half-maximal effect)
Procedure, shortened: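 Using LiveBLAzer B/G FRET detection, agonism was scored in VDR-bla cells exposed overnight (16 h, 37C) to DMSO-dissolved compounds; substrate incubation was 2 h at room temperature.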

Measured: Potency

Bile acid receptor (Homo sapiens), sequence (Q96RI1 whole entry, looked up): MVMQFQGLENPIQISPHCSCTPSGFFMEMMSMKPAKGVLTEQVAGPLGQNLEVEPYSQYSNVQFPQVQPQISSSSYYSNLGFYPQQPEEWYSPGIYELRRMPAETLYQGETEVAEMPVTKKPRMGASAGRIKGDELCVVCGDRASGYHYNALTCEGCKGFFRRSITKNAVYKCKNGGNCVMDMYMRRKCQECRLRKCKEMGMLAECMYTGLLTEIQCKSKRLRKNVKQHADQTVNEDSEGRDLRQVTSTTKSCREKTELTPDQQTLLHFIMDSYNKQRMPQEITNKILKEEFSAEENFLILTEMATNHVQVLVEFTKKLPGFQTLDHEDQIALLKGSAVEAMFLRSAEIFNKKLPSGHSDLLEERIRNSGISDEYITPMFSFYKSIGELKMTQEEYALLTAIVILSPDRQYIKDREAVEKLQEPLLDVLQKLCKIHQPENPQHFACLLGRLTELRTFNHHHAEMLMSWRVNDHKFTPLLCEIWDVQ
Peroxisome proliferator-activated receptor delta (Homo sapiens), sequence (Q03181 whole entry, looked up): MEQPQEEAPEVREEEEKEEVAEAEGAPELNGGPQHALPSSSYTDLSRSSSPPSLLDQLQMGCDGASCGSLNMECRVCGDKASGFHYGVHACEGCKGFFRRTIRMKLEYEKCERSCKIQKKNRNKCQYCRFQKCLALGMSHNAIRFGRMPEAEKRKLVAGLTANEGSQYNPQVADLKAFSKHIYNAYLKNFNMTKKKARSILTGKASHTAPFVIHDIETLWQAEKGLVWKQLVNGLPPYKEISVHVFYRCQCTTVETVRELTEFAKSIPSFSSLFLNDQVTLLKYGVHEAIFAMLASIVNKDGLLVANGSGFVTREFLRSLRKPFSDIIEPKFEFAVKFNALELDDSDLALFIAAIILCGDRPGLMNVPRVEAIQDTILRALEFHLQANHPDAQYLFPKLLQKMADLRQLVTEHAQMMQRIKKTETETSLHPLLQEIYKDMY
Vitamin D3 receptor (Homo sapiens), sequence (P11473 whole entry, looked up): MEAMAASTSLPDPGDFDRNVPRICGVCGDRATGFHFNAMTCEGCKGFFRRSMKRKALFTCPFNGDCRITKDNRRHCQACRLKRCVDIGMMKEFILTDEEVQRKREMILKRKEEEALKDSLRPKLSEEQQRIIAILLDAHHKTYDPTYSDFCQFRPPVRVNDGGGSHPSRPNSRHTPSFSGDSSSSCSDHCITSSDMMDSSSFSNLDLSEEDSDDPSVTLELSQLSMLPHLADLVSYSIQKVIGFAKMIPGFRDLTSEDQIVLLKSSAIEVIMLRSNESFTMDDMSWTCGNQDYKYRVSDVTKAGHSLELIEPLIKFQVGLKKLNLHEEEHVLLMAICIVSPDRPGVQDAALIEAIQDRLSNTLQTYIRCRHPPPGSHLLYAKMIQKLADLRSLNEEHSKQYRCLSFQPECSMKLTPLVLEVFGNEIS

C[C@@H](O)[C@H]1C(=O)N2C(C(=O)O)=C([C@H]3CCCO3)S[C@H]12
inactive: [1] | [2] | [3] | [4] | [5] | [6] | [7] | [8] | [9] | [10] | [11] | [12] | [13]

CC1(C)[C@@H](OC(=O)CCC(=O)O)CC[C@]2(C)[C@H]3C(=O)C=C4[C@@H]5C[C@@](C)(C(=O)O)CC[C@]5(C)CC[C@@]4(C)[C@]3(C)CC[C@@H]12
inactive: [1] | [2] | [5] | [7] | [14] | [15] | [8] | [9] | [10] | [11] | [13]

Cc1cscn1
inactive: [1] | [16] | [2] | [3] | [5] | [7] | [17] | [14] | [15] | [8] | [9] | [10] | [11] | [13] | [18]

COc1ccccc1Oc1c(NS(=O)(=O)c2ccc(C(C)(C)C)cc2)nc(-c2ncccn2)nc1OCCO
inactive: [1] | [16] | [2] | [3] | [5] | [7] | [17] | [15] | [8] | [9] | [10] | [11] | [13]
active: [12] 18.8 µM

O=C1CCCCCCCCCCOCCCCO1
inactive: [1] | [16] | [2] | [3] | [5] | [7] | [19] | [17] | [15] | [8] | [9] | [10] | [11] | [13]

CCCCN(CCCC)C(C(N)=O)c1ccc(OC)cc1 (configuration not stated)
inactive: [1] | [16] | [2] | [3] | [5] | [7] | [14] | [15] | [8] | [9] | [10] | [11] | [13] | [18]

CC1(C)[C@H](C(=O)O)N2C(=O)C[C@H]2S1(=O)=O
inactive: [1] | [2] | [5] | [6] | [7] | [14] | [8] | [9] | [10] | [11] | [12] | [13]

O=Cc1c2ccccc2c(Cl)c2ccccc12
active: [16] 10.7 µM
inactive: [1] | [2] | [3] | [5] | [7] | [17] | [14] | [15] | [8] | [9] | [10] | [11] | [13]

C[C@@]12CCC[C@H]1[C@@H]1CC[C@H]3C[C@@H](O)CC[C@]3(C)[C@H]1CC2
inactive: [16] | [2] | [5] | [6] | [7] | [15] | [8] | [9] | [10] | [11]
active: [12] 13.3 µM

CCCCCCCCCCCCCCN(CCO)CCO
inactive: [19] | [8] | [9] | [10]
active: [1] 43.6 µM | [2] 49 µM | [4] 49 µM | [5] 43.6 µM | [14] 24.5 µM | [15] 43.6 µM | [11] 61.1 µM | [12] 30.6 µM

COC(=O)c1nc(Cl)c(Cl)nc1N
active: [1] 29.8 µM | [2] 29.8 µM | [6] 29.8 µM | [19] 11.9 µM | [14] 11.9 µM | [15] 23.9 µM | [8] 15.1 µM | [10] 21.3 µM | [11] 13.3 µM
inactive: [9] | [13]

CCN(CC)CCNC(=O)COc1ccc(OC)cc1
inactive: [1] | [16] | [2] | [4] | [5] | [6] | [7] | [19] | [17] | [14] | [15] | [8] | [9] | [10] | [11] | [13] | [18]

CC1(C)O[C@@H]2C[C@H]3[C@@H]4C[C@H](F)C5=CC(=O)C=C[C@]5(C)[C@H]4[C@@H](O)C[C@]3(C)[C@]2(C(=O)CO)O1
inactive: [1] | [16] | [2] | [3] | [4] | [5] | [6] | [7] | [14] | [15] | [8] | [9] | [10] | [11] | [13]

c1cc(N(CC2CO2)CC2CO2)ccc1Cc1ccc(N(CC2CO2)CC2CO2)cc1 (configuration not stated)
inactive: [1] | [2] | [5] | [7] | [15] | [8] | [9] | [10] | [13]
active: [11] 54.5 µM

C=C(C)C(=O)OCCOCCOC(=O)C(=C)C
inactive: [1] | [16] | [2] | [3] | [4] | [6] | [7] | [17] | [14] | [15] | [8] | [9] | [10] | [11] | [18]

CC(=O)[C@H]1[C@H](C#N)C[C@H]2[C@@H]3CC=C4C[C@@H](O)CC[C@]4(C)[C@H]3CC[C@@]21C
inactive: [1] | [16] | [3] | [4] | [5] | [7] | [14] | [15] | [8] | [9] | [10] | [11] | [12] | [13]
